TMEM16A act – TMEM16A chloride channel activators or potentiators, primary screen, cell-based, HTS; HEK293 TMEM16A/YFP-H148Q/I152L, iodide quench fluorescence; active compounds read low; B-score at 10 µM; 340,000 tested, 0.3% active;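 active = fluorescence-ratio B-score plate-corrected deviation score at least 3 library SD below zero, with starting fluorescence score within 5 deviations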;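 also: channel opened by trigger with iodide after compound preincubation; score built on the fluorescence ratio of max minus min over baseline; more negative score means more quench and so TMEM16A activation or potentiation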
Target sequence (Q8BHY3 whole entry, looked up): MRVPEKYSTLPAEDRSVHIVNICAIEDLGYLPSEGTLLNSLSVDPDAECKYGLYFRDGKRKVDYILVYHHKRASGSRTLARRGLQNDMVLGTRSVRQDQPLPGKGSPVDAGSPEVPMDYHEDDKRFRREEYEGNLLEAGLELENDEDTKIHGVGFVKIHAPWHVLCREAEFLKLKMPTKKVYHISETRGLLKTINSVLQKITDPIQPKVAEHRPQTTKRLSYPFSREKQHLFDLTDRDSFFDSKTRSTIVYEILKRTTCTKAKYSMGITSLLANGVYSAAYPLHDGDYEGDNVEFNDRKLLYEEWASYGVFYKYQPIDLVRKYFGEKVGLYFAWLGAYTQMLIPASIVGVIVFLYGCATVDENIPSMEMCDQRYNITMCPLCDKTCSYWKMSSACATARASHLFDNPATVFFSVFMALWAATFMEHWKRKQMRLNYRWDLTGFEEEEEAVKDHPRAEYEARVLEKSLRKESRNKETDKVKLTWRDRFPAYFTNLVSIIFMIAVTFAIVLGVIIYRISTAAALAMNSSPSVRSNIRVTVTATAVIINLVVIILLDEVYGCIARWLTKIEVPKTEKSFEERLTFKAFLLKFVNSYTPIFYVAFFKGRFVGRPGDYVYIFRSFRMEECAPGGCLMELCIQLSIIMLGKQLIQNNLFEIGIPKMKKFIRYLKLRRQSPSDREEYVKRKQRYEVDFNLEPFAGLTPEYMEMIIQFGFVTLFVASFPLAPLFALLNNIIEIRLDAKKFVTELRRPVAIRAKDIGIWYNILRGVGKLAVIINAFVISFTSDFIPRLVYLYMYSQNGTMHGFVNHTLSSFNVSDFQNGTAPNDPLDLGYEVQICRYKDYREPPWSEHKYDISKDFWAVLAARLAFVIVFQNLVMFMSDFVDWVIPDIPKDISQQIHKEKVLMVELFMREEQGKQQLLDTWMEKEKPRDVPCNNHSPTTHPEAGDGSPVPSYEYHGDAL
ANO1 block – TMEM16A chloride channel inhibitors, primary screen, cell-based, HTS; Anoctamin-1 (Mus musculus), Q8BHY3; HEK293 TMEM16A/YFP iodide influx fluorescence, ionomycin; normalized B-score (activity score, 25-100; higher = stronger inhibition) at 10 µM; 310,000 tested, 1.2% active; AID 588511, 2011;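 active = ratio plate-corrected score three or more library SD toward inhibition, starting fluorescence score within five deviations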;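 also: score derived from kinetic fluorescence span divided by baseline fluorescence per well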
CHT block – inhibitors of human choline transporter CHT; CHT-expressing cells, membrane potential dye, choline response; active compounds read low; B-score at 10 µM; 310,000 tested, 0.86% active;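 active = B-score over 3 SD under the library average, and starting fluorescence ratio not unusually high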;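 also: choline stimulus applied at its EC90 after an EC20 pre-addition; B-score computed on integrated fluorescence ratio after choline addition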
CHT PAM – CHT positive allosteric modulators, primary screen, cell-based, membrane potential dye, choline EC20 | CHT-expressing cells; active compounds read high; LV-AA mutant CHT in HEK293 cells | B-score at 10 µM | 310,000 tested, 0.49% active | AID 488977, 2010;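 active = initial fluorescence not abnormally high and integrated response B-score, plate-corrected, over 3 SD above library mean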
TMEM16A reconf – TMEM16A chloride channel inhibitors, confirmation, cell-based, re-confirmation; 2,300 tested, 39% active; shares compounds with ANO1 block; AID 652189, 2013; HEK293 TMEM16A/YFP-H148Q, iodide quench fluorescence; ionomycin added to raise cell calcium; inhibition, % at 10 µM;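 active = mean duplicate percent inhibition, scaled so buffer wells are 0 and the reference blocker 100, over three buffer SD above buffer mean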
HEK293 Ca mobil – calcium mobilization in TMEM16A/YFP HEK293 cells, confirmation, counter-screen for TMEM16A inhibitor project. shares compounds with ANO1 block. Fluo4 calcium mobilization. calcium response (% of ionomycin), % at 10 µM. 2,300 tested, 2% active. AID 652231, 2013;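 active = duplicate-averaged calcium signal over 20% of the ionomycin maximum, relative to buffer baseline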;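 also: each well's signal is peak minus trough fluorescence divided by its pre-addition baseline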
Parental YFP cnt – iodide YFP quench changes in parental YFP-HEK293, counter-screen for TMEM16A inhibitor project, cell-based. ionomycin. shares compounds with ANO1 block. YFP ratio F(max-min)/F0 at 10 µM. 2,300 tested, under 10 active;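 active = yellow fluorescent protein signal ratio exceeding the buffer control mean by over 5 SD of those controls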;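 also: ratio is mean of duplicate wells from kinetic YFP trace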
ClC-1 rat inh – ClC-1 chloride channel inhibition, selectivity assay for TMEM16A inhibitor project, cell-based, voltage-dependent ClC-1; shares compounds with ANO1 block; CHO ClC-1-YFP, iodide influx fluorescence quench; iodide control reads 0, buffer control 100; ratio percent, % at 10 µM; 2,300 tested, under 10 active;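 active = duplicate-mean ratio percent above the mean of iodide-only control wells, which defines zero, plus 5 of their SD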;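 also: higher percent means stronger block of ClC-1 iodide influx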
Hits are given with their value; . = inactive; / = not tested or not shown. Shown are actives, neighbours in structure and some others; about 2.3% of the full set was active somewhere.

SMILES	TMEM16A act	ANO1 block	CHT block	CHT PAM	TMEM16A reconf	HEK293 Ca mobil	Parental YFP cnt	ClC-1 rat inh
COCCN(C(=O)CSc1nnc(-c2ccccc2OC)o1)c1c(N)n(CC(C)C)c(=O)[nH]c1=O	.	.	.	.	/	/	/	/
Cc1ccc(NC(=S)NNC(=O)c2ccc(N3CCOCC3)c([N+](=O)[O-])c2)cc1Cl	.	25	.	.	26%	.	.	.
CC(=O)N(C)c1ccc(C=C2C=Cc3ccccc32)cc1	.	/	/	/	/	/	/	/
COc1cc(C)c(S(=O)(=O)Nc2ccccc2F)cc1C	.	.	.	.	/	/	/	/
COC(=O)c1ccccc1NC(=O)C1CCN(c2ncnc3c2nc2n3CCCCC2)CC1	.	100	.	.	.	.	.	.
O=S(=O)(Nc1nc(-c2ccccc2)cs1)c1cc(Cl)ccc1Cl	.	25	.	.	24%	.	.	.
O=[N+]([O-])c1ccc(C[n+]2cc(-c3ccccc3)n3c2CCCCC3)cc1	.	.	.	.	/	/	/	/
COCCn1c(SCC(=O)NCCCN2CCCC2=O)nc2sc3c(c2c1=O)CCCC3	.	/	/	/	/	/	/	/
NC(=O)c1ccsc1NC(=O)COC(=O)Cc1cccc2ccccc12	.	25	.	.	45%	.	.	.
O=C(Nc1ccc(Br)cc1)c1ccc(N2C(=O)C3CC=CCC3C2=O)cc1 (stereo not given)	.	.	.	.	/	/	/	/
NS(=O)(=O)c1cccc(NC(=O)CSc2nc3ccccc3c(=O)n2Cc2ccco2)c1	.	/	/	/	/	/	/	/
CCCCN(Cc1nc2ccccc2c(=O)[nH]1)C(=O)CN1C(=O)NC2(CCCCC2)C1=O	.	/	/	/	/	/	/	/
Cc1ccc(-c2c[n+]3c(n2-c2ccccc2)SCC3)cc1	.	.	.	.	/	/	/	/
O=C(c1cc(-c2ccccc2)nc2ccccc12)N1N=C(C(F)F)CC1(O)C(F)F (stereo not given)	.	100	.	.	.	.	.	.
Cc1ccccc1C(=O)N1CCN(c2ccc(NC(=O)c3ccco3)cc2Cl)CC1	.	100	.	.	.	.	.	.
COc1ccc(S(=O)(=O)NNc2nc(C)cc(C)n2)cc1[N+](=O)[O-]	.	.	.	.	/	/	/	/
CCCOc1ccc(/C=N/NC(=O)c2ccc3c(c2)OCO3)c(OCCC)c1	.	.	.	.	/	/	/	/
COC(=O)COc1ccc(S(=O)(=O)Nc2ccc3c(c2)OCCO3)cc1C	.	25	.	.	18%	.	.	.
O=C(CCc1ccc(S(=O)(=O)NCCc2ccccc2)cc1)N1CCN(Cc2ccc3c(c2)OCO3)CC1	.	25	.	.	.	.	.	.
N#CCSc1nnc(COc2cccc3ccccc23)n1-c1ccccc1	.	25	.	.	.	.	.	.
Cc1ccc(NC(=O)C(C)c2ccc(-c3ccccc3)c(F)c2)c(C)c1 (stereo not given)	.	25	.	.	.	.	.	.
CS(=O)(=O)N1CCc2cc(-c3csc(NC(=O)Cc4cccs4)n3)ccc21	.	25	.	.	31%	.	.	.
O=C(Nn1c(O)c(C=C2N=c3ccccc3=N2)sc1=S)c1cccc(Cl)c1	.	25	.	.	.	.	.	.
CN(C)S(=O)(=O)c1cc(NC(=O)CNCc2ccccc2)ccc1Cl	.	.	.	.	/	/	/	/
CCc1nn(C(CC)C(=O)NCCCc2ccccc2)c(=O)c2cc3occc3n12 (stereo not given)	.	.	.	.	/	/	/	/
SMILES	TMEM16A act	ANO1 block	CHT block	CHT PAM	TMEM16A reconf	HEK293 Ca mobil	Parental YFP cnt	ClC-1 rat inh
CSc1ncc(C(=O)Nc2cccc(Cl)c2)c(C)n1	.	.	.	.	/	/	/	/
CCN(CC)S(=O)(=O)c1cccc(-c2nnc(SCc3nc4ccccc4s3)o2)c1	.	100	.	.	18%	.	.	.
Cc1nc(NS(=O)(=O)c2ccc(Cl)s2)c2c3c(sc2n1)CCCC3	.	25	.	.	17%	.	.	.
Cc1ccc(S(=O)(=O)NN2C(=O)/C(=C\c3ccc(Cl)cc3)SC2=S)cc1	.	.	.	.	/	/	/	/
CCCCOc1ncnc2c1[nH]c1ccc(F)cc12	.	25	.	.	.	.	.	.
CC1CCN(C(=O)CN2C(=O)NC(C)(c3ccc4ccccc4c3)C2=O)CC1 (stereo not given)	.	/	/	/	/	/	/	/
COc1ccc(C)cc1-n1nnnc1SCc1cc(=O)n2cc(C)ccc2n1	.	25	.	.	.	.	.	.
COc1cc(C(=O)Nc2ccc(S(=O)(=O)Nc3cc(C)nc(C)n3)cc2)cc(OC)c1OC	.	.	.	.	/	/	/	/
COc1cc2c(cc1N)-c1ccc(N)cc1C2	.	/	/	/	/	/	/	/
Cc1cc(N)ccc1NC(=O)c1ccccc1	.	100	.	.	.	.	.	.
CCOc1ccc(N2C(=O)CC(NCC#N)C2=O)cc1 (stereo not given)	.	25	.	.	.	.	.	.
COc1cc(/C=C2\SC(=S)N(NS(=O)(=O)c3ccccc3)C2=O)cc(OC)c1OC	.	.	.	.	/	/	/	/
CCc1cc(C(=O)N2CCCC(C(=O)c3ccc(Oc4ccccc4)cc3)C2)n(C)n1 (stereo not given)	.	.	.	.	/	/	/	/
CCOc1cc(C(=S)N2CCOCC2)ccc1OC(=O)c1ccc(C)cc1	.	25	.	.	.	.	.	.
CCOC(=O)C1=C(CSc2nc(-c3ccccc3)ccc2C#N)OC(N)=C(C#N)C1c1ccccc1 (stereo not given)	.	.	.	.	.	.	.	.
CCOC(=O)CSc1nnc(NC(=O)c2cc([N+](=O)[O-])cc([N+](=O)[O-])c2)s1	.	25	.	.	.	.	.	.
O=C(NC(=S)NC1CCC(O)CC1)c1ccco1 (stereo not given)	.	/	/	/	/	/	/	/
CCCc1cc(=O)[nH]c(SCC(=O)Nc2cc(S(=O)(=O)N3CCCCC3)ccc2Cl)n1	.	/	/	/	/	/	/	/
COc1ccc(-c2csc3nc(-c4cccnc4)nc(Cl)c23)cc1OC	.	25	.	.	.	.	.	.
Cc1cccc(N2CCN(C(=O)Cc3ccc(Br)cc3)CC2)c1C	.	100	.	.	.	.	.	.
Cc1ccc(C(=O)COC(=O)CCC(=O)Nc2cccc(Cl)c2)cc1[N+](=O)[O-]	.	100	.	.	.	.	.	.
O=c1[nH]c2ccccc2n1CCCSCCCn1c(=O)[nH]c2ccccc21	.	100	.	.	38%	.	.	.

High-throughput results (PubChem)
